Measured values reported in PubChem BioAssay.
Where “and” joins values, the source holds several entries; their conditions need not be identical. Equal entries are not always repeated. Calls of active or inactive are those of the source.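 The calls were made as follows, unless noted: active = thallium flux through the channel raised or lowered by more than 3 SD from vehicle-only wells, actives on both sides; inactive = the rest.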

Columns and labels:
[1] = P. berghei load reduction in hepatocytes – cell-based, HepG2, luciferase luminescence, HepG2 viability, primary screen (AID 624349; in the data active = parasite load remaining mostly below about 12%, no sharp cut-off; inactive = mostly above about 10%;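 also: 100% = mean of DMSO negative control wells on the same plate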); conditions: P. berghei liver stage in HepG2, luciferase luminescence, concentration not given here; parasite load remaining: stronger effect = lower value; viability: measured here: HepG2 viability without parasites
[2] = signal quenchers or enhancers, Cy5 substrate/SSB – biochemical, NIH Clinical Collection, E. coli SSB, artefact control for HCV NS3 helicase inhibitor project (AID 743268; call rule not given here); conditions: Cy5-oligo bound E. coli SSB, fluorescence interference
[3] = system: Hepatitis C virus NS3 helicase; assay: blockers of NS3h binding to DNA – biochemical, fluorescence polarization, NIH Clinical Collection, primary screen (AID 743270; call rule not given here); conditions: NS3 helicase binding to Cy5-dT15 DNA, stronger effect = higher value, concentration not given here
[4] = target: Single-stranded DNA-binding protein (Escherichia coli (strain K12)) (UniProt P0AGE0); assay: SSB-ssDNA binding inhibitors – biochemical, fluorescence polarization, NIH Clinical Collection, counter-screen for HCV NS3 helicase inhibitor project (AID 743271; in the data active = inhibition above about 28%); conditions: E. coli SSB-DNA binding, stronger effect = higher value, concentration not given here
[5] = compounds distorting NS3 helicase fluorescence signal – biochemical, NIH Clinical Collection, artefact control for HCV NS3 helicase inhibitor project (AID 743272; call rule not given here;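 also: HCV NS3 helicase with a Cy5 labelled single stranded DNA probe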); conditions: fluorescence interference counterscreen, HCV NS3 helicase assay; stronger effect = lower value
[6] = system: Neuropilin-2 / VEGF-C interaction (human); assay: small molecules blocking Neuropilin-2/VEGF-C interaction – biochemical, microplate binding format, z-score (AID 743281; call rule not given here); conditions: microplate NRP2/VEGF-C binding assay; stronger effect = lower value
[7] = modulation of C. elegans fzo-1 (AID 1259413; call rule not given here;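 also: fzo-1 mutant C. elegans worms in liquid wells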); conditions: C. elegans fzo-1 modulator screen, mean read-out; stronger effect = higher value
F380Y = assay: BK channel mutant inhibitors and activators – cell-based, U2OS BacMam, thallium flux, beta subunits, selectivity assay, profiling panel (AID 1259406); conditions: U2OS BacMam BK variants, at 30 µM;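 also: initial slope of Thallos dye fluorescence rise after thallium is added; log ratio against the mean of 0.3% DMSO vehicle wells on the same plate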
F380Y/beta1 = assay: as above; conditions: U2OS BacMam BK variants, at 30 µM
F380Y/beta2Delta = assay: as above; conditions: U2OS BacMam BK variants, at 30 µM
F380Y/beta4 = assay: as above; conditions: U2OS BacMam BK variants, at 30 µM
[8] = target: Calcium-activated potassium channel subunit alpha-1 (Homo sapiens) + Leucine-rich repeat-containing protein 26 (Homo sapiens) (UniProt Q12791+Q2I0M4); assay: as above; conditions: U2OS BacMam BK variants, F380Y/Slo1WT/gamma1, at 30 µM
R275C = assay: as above; conditions: U2OS BacMam BK variants, at 30 µM
R275C/beta1 = assay: as above; conditions: U2OS BacMam BK variants, at 30 µM
R275C/beta2Delta = assay: as above; conditions: U2OS BacMam BK variants, at 30 µM
R275C/beta4 = assay: as above; conditions: U2OS BacMam BK variants, at 30 µM
R275C/Slo1WT/beta2 = assay: as above; conditions: U2OS BacMam BK variants, at 30 µM
[9] = viability loss with induced miR-34 in A549 – imaging, A549 dox-inducible miR-34, nuclei and caspase counts, primary screen (AID 1347080;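 active = compounds whose cell count with miR-34 switched on is under 0.7 times the count with it off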); conditions: A549 miR-34 inducible, Hoechst nuclei count, 48 h
[10] = galactose survival enhancers in mitochondrial complex I cybrids – cell-based, galactose medium, ATP luminescence, primary screen (AID 1645843;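 active = z-score of at least 1.8 in each of two replicates, scored against plate mean and spread of sample wells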;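 also: positive z means more ATP and so rescue of galactose-driven cybrid death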); conditions: complex I mutant cybrid cells, 72 h, stronger effect = higher value
[11] = stronger effect = lower value, cell number ratio, induced over uninduced
[12] = measured here: relative caspase fold change +Dox/-Dox
[13] = measured here: total cells with miR-34 induction, stronger effect = lower value
[14] = measured here: total cells without miR-34 induction

Calcium-activated potassium channel subunit alpha-1 (Homo sapiens) + Leucine-rich repeat-containing protein 26 (Homo sapiens), sequence (Q2I0M4 whole entry, looked up, one chain of several): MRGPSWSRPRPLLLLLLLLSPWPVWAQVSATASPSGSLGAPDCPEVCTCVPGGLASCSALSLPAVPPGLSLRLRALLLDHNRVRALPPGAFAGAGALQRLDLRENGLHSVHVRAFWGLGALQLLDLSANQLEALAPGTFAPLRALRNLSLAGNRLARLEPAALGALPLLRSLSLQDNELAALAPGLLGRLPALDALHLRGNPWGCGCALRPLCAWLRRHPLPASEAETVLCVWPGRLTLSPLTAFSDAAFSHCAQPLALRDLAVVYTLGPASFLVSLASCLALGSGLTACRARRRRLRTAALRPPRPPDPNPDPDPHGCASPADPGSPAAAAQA

## O=C1c2c(O)cc(O)cc2O[C@H](c2ccc(O)c(O)c2)[C@@H]1O
[1]
  parasite load remaining: 102% (inactive)
  viability: 72.9%
[2]
  fluorescence ratio: 1.01 (inactive)
[3]
  inhibition: -0.4% (inactive)
[4]
  inhibition: -1.64% (inactive)
[5]
  fluorescence ratio: 1.01 (inactive)
[6]
  z-score: -0.585 (inactive)
[7]
  mean signal: 251 (inactive)
F380Y
  log fold change Tl+ flux: -0.0094 (inactive)
F380Y/beta1
  log fold change Tl+ flux: 0.0164 (inactive)
F380Y/beta2Delta
  log fold change Tl+ flux: 0.0588 (inactive)
F380Y/beta4
  log fold change Tl+ flux: -0.00507 (inactive)
[8]
  log fold change Tl+ flux: -0.00714 (inactive)
R275C
  log fold change Tl+ flux: -0.0635 (inactive)
R275C/beta1
  log fold change Tl+ flux: 6.5e-05 (inactive)
R275C/beta2Delta
  log fold change Tl+ flux: 0.0295 (inactive)
R275C/beta4
  log fold change Tl+ flux: -0.031 (inactive)
R275C/Slo1WT/beta2
  log fold change Tl+ flux: -0.00661 (inactive)

## O=C(O)Cc1ccc([N+](=O)[O-])cc1
[9]; [11]
  fold change: 0.849 (inactive)
[9]; [12]
  fold change: 0.69
[9]; [13]
  cell count: 8560
[9]; [14]
  cell count: 10100
[10]
  z-score: 0.95 (inactive)
F380Y
  log fold change Tl+ flux: -0.0269 (inactive)
F380Y/beta1
  log fold change Tl+ flux: -0.0396 (inactive)
F380Y/beta2Delta
  log fold change Tl+ flux: -0.012 (inactive)
F380Y/beta4
  log fold change Tl+ flux: -0.00207 (inactive)
[8]
  log fold change Tl+ flux: -0.0215 (inactive)
R275C
  log fold change Tl+ flux: -0.0145 (inactive)
R275C/beta1
  log fold change Tl+ flux: -0.00497 (inactive)
R275C/beta2Delta
  log fold change Tl+ flux: 0.00238 (inactive)
R275C/beta4
  log fold change Tl+ flux: -0.00439 (inactive)
R275C/Slo1WT/beta2
  log fold change Tl+ flux: 0.0202 (inactive)

## CCC(C)(C)N=C(NC#N)Nc1cccnc1
[1]
  parasite load remaining: 49.6% (inactive)
  viability: 69.3%
[2]
  fluorescence ratio: 0.95 (inactive)
[3]
  inhibition: -2.84% (inactive)
[4]
  inhibition: -3.54% (inactive)
[5]
  fluorescence ratio: 0.92 (inactive)
[6]
  z-score: -0.415 (inactive)
[7]
  mean signal: 201 (inactive)
[9]; [11]
  fold change: 0.909 (inactive)
[9]; [12]
  fold change: 1.24
[9]; [13]
  cell count: 9920
[9]; [14]
  cell count: 10900
[10]
  z-score: 0.04 (inactive)
F380Y
  log fold change Tl+ flux: 0.00312 (inactive)
F380Y/beta1
  log fold change Tl+ flux: 0.00744 (inactive)
F380Y/beta2Delta
  log fold change Tl+ flux: 0.00568 (inactive)
F380Y/beta4
  log fold change Tl+ flux: 0.0162 (inactive)
[8]
  log fold change Tl+ flux: 0.00265 (inactive)
R275C
  log fold change Tl+ flux: -0.0443 (inactive)
R275C/beta1
  log fold change Tl+ flux: -0.0211 (inactive)
R275C/beta2Delta
  log fold change Tl+ flux: -0.00288 (inactive)
R275C/beta4
  log fold change Tl+ flux: 0.0126 (inactive)
R275C/Slo1WT/beta2
  log fold change Tl+ flux: -0.00574 (inactive)

## c1ccc(-c2ccccn2)nc1
[9]; [11]
  fold change: 0.97 (inactive)
[9]; [12]
  fold change: 1.38
[9]; [13]
  cell count: 9830
[9]; [14]
  cell count: 10100
[10]
  z-score: 0.54 (inactive)
F380Y
  log fold change Tl+ flux: -0.0156 (inactive)
F380Y/beta1
  log fold change Tl+ flux: -0.0247 (inactive)
F380Y/beta2Delta
  log fold change Tl+ flux: 0.0286 (inactive)
F380Y/beta4
  log fold change Tl+ flux: 0.0375 (inactive)
[8]
  log fold change Tl+ flux: 0.0137 (inactive)
R275C
  log fold change Tl+ flux: 0.0175 (inactive)
R275C/beta1
  log fold change Tl+ flux: -0.0449 (inactive)
R275C/beta2Delta
  log fold change Tl+ flux: 0.0381 (inactive)
R275C/beta4
  log fold change Tl+ flux: -0.011 (inactive)
R275C/Slo1WT/beta2
  log fold change Tl+ flux: 0.000803 (inactive)

## Nc1nc(Cl)nc2c1ncn2[C@@H]1O[C@H](CO)[C@@H](O)[C@H]1O
[1]
  parasite load remaining: 214% (inactive)
  viability: 40.5%
[2]
  fluorescence ratio: 1 (inactive)
[3]
  inhibition: 5.15% (inactive)
[4]
  inhibition: 7.6% (inactive)
[5]
  fluorescence ratio: 1 (inactive)
[6]
  z-score: 0.198 (inactive)
[7]
  mean signal: 269 (inactive)
F380Y
  log fold change Tl+ flux: -0.00984 (inactive)
F380Y/beta1
  log fold change Tl+ flux: -0.0372 (inactive)
F380Y/beta2Delta
  log fold change Tl+ flux: -0.0171 (inactive)
F380Y/beta4
  log fold change Tl+ flux: -0.000976 (inactive)
[8]
  log fold change Tl+ flux: -0.026 (inactive)
R275C
  log fold change Tl+ flux: 0.0386 (inactive)
R275C/beta1
  log fold change Tl+ flux: -0.0185 (inactive)
R275C/beta2Delta
  log fold change Tl+ flux: -0.0141 (inactive)
R275C/beta4
  log fold change Tl+ flux: 0.0509 (inactive)
R275C/Slo1WT/beta2
  log fold change Tl+ flux: -0.00662 (inactive)

## O=c1[nH]c(=O)n(C2CC(O)C(CO)O2)cc1F (stereo not given)
[1]
  parasite load remaining: 68.3% (inactive)
  viability: 115%
[2]
  fluorescence ratio: 1.03 (inactive)
[3]
  inhibition: -1.36% (inactive)
[4]
  inhibition: 1.81% (inactive)
[5]
  fluorescence ratio: 1.04 (inactive)
[9]; [11]
  fold change: 1.17 (inactive) and 1.12 (inactive)
[9]; [12]
  fold change: 3.66 and 0.771
[9]; [13]
  cell count: 2970 and 2380
[9]; [14]
  cell count: 2550 and 2130
[10]
  z-score: -1.07 (inactive)
F380Y
  log fold change Tl+ flux: -0.00405 (inactive)
F380Y/beta1
  log fold change Tl+ flux: 0.0394 (inactive)
F380Y/beta2Delta
  log fold change Tl+ flux: 0.0245 (inactive)
F380Y/beta4
  log fold change Tl+ flux: 0.0173 (inactive)
[8]
  log fold change Tl+ flux: -0.00699 (inactive)
R275C
  log fold change Tl+ flux: 0.0218 (inactive)
R275C/beta1
  log fold change Tl+ flux: 0.000317 (inactive)
R275C/beta2Delta
  log fold change Tl+ flux: 0.0028 (inactive)
R275C/beta4
  log fold change Tl+ flux: -0.0029 (inactive)
R275C/Slo1WT/beta2
  log fold change Tl+ flux: -0.136 (active)

## CO[C@H]1/C=C/O[C@@]2(C)Oc3c(C)c(O)c4c(O)c(c5c(c4c3C2=O)NC2(CCN(CC(C)C)CC2)N=5)=NC(=O)/C(C)=C\C=C\[C@H](C)[C@H](O)[C@@H](C)[C@@H](O)[C@@H](C)[C@H](OC(C)=O)[C@@H]1C
[1]
  parasite load remaining: 23.3% (inactive)
  viability: 92.9%
[9]; [11]
  fold change: 1.03 (inactive)
[9]; [12]
  fold change: 1.58
[9]; [13]
  cell count: 8520
[9]; [14]
  cell count: 8270
[10]
  z-score: -1.49 (inactive)
F380Y
  log fold change Tl+ flux: 0.0411 (inactive)
F380Y/beta1
  log fold change Tl+ flux: -0.0629 (inactive)
F380Y/beta2Delta
  log fold change Tl+ flux: -0.104 (active)
F380Y/beta4
  log fold change Tl+ flux: -0.0899 (inactive)
[8]
  log fold change Tl+ flux: -0.055 (inactive)
R275C
  log fold change Tl+ flux: -0.198 (active)
R275C/beta1
  log fold change Tl+ flux: 0.128 (active)
R275C/beta2Delta
  log fold change Tl+ flux: -0.107 (active)
R275C/beta4
  log fold change Tl+ flux: 0.00982 (inactive)
R275C/Slo1WT/beta2
  log fold change Tl+ flux: -0.0228 (inactive)

## CC(=O)[C@@]1(O)CC[C@H]2[C@@H]3C[C@H](C)C4=CC(=O)CC[C@]4(C)[C@H]3CC[C@@]21C
[1]
  parasite load remaining: 37.7% (inactive)
  viability: 68%
[2]
  fluorescence ratio: 0.96 (inactive)
[3]
  inhibition: -0.22% (inactive)
[4]
  inhibition: -0.39% (inactive)
[5]
  fluorescence ratio: 0.95 (inactive)
[6]
  z-score: -0.215 (inactive)
[7]
  mean signal: 243 (inactive)
F380Y
  log fold change Tl+ flux: 0.0243 (inactive)
F380Y/beta1
  log fold change Tl+ flux: 0.0476 (inactive)
F380Y/beta2Delta
  log fold change Tl+ flux: 0.0349 (inactive)
F380Y/beta4
  log fold change Tl+ flux: -0.018 (inactive)
[8]
  log fold change Tl+ flux: 0.00484 (inactive)
R275C
  log fold change Tl+ flux: -0.0195 (inactive)
R275C/beta1
  log fold change Tl+ flux: 0.0286 (inactive)
R275C/beta2Delta
  log fold change Tl+ flux: -0.00744 (inactive)
R275C/beta4
  log fold change Tl+ flux: 0.0101 (inactive)
R275C/Slo1WT/beta2
  log fold change Tl+ flux: -0.0331 (inactive)
